Measurements: PubChem BioAssay (NCATS)
Inconclusive results are not listed. Active and inactive are the calls of the source. Calls follow the shape of the dose curve; as a rule, active = well fitted inhibition curve with a large enough effect; inconclusive = small, poorly fitted or top-dose-only effect; inactive = flat fitted curve, though single readings scatter.

Test system: CRL-7250
Test: qHTS assay to identify novel small-molecules to repurpose for Merkel cell carcinoma treatment (AID 1296009); also: nearly all actives have a fitted effect of over 60% in size
Settings: MCC and control cell lines, CellTiter-Glo viability, 72 h; series mostly up to 92 µM; activity change, negative = cytotoxicity: at the top concentration
Outline: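 Luminescence from CellTiter-Glo, read 10 min after addition at room temperature, reported viability following a 72 hr, 37 degree celsius treatment with NPC or MIPE compounds in titration; values normalized to plate controls.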

| Compound | outcome |
| --- | --- |
| CC1=CC(=O)C(=C(C)C)CC2C(C)(O)CCC12O (stereo not drawn) | inactive |
| Cc1nc2cc(C(=O)NCc3ccccn3)nn2c(C)c1Cc1cccc(Cl)c1 | inactive |
| COC(=O)C1=COC(O[C@@H]2O[C@H](CO)[C@@H](O)[C@H](O)[C@H]2O)[C@H]2[C@@H]1[C@H](OC(=O)CCc1ccc(O)cc1)C[C@]2(C)O (stereo partly drawn) | inactive [at 17.4 µM] |
| CC1CCC2(CO)C(C(=O)O)=CCCC2C1(C)CCc1ccoc1 (stereo not drawn) | inactive |
| Cc1nnc(-c2ccc3occ(-c4ccc(S(C)=O)cc4)c3c2)o1 (stereo not drawn) | inactive |
| O=C(OC(C(F)(F)F)C(F)(F)F)N1CCN(Cc2cccc(Oc3ccccc3)c2)CC1 | inactive |
| COc1c2c(c(C)c3c1C(=O)OC3)OC1(C)CC(O)C34OC(OC)(CCC3(C)C1C2)OC4(C)CO (stereo not drawn) | inactive [at 17.4 µM] |
| CC(C/C=C/C(C)(C)O)C1CCC(C)(O)C(O)C1 (stereo not drawn) | inactive |
| CCCCc1c(-c2ccc(OC)cc2)[nH]c2nccnc12 | inactive |
| CCC(C)/C=C(C)/C=C/C1=CC2=C(Cl)C(=O)C(C)(OC(C)=O)C(=O)C2(O)C(OC)O1 (stereo not drawn) | inactive [at 17.4 µM] |
| COc1ccc(C2=CC(=O)OC2Cc2ccc(O)cc2)c(O)c1 (stereo not drawn) | inactive |
| COc1ccc(C2Oc3c(OC)cc(CCCO)cc3C2COC2OC(CO)C(O)C(O)C2O)cc1OC (stereo not drawn) | inactive [at 17.4 µM] |
| CC1(C)NC2N(C1=O)c1ccccc1C2(O)CC(C(=O)O)n1cnc2ccccc2c1=O (stereo not drawn) | inactive [at 17.4 µM] |
| CCN(CCN(C)C)C(=O)CNCc1cc(C(N)=O)ccn1 | inactive |
| C=CC(C)(O)CC/C=C(/C)C(=O)OC1C(OC2OCC(OC3OC(CO)C(O)C(O)C3O)C(OC3OCC(O)C(OC4OC(C)C(O)C(O)C4O)C3O)C2O)COC(OC(=O)C23CCC(C)(C)CC2C2=CCC4C5(C)CCC(OC6OC(CO)C(OC7OC(CO)C(O)C(OC8OCC(O)C(O)C8O)C7O)C(O)C6O)C(C)(C)C5CCC4(C)C2(C)CC3O)C1O (stereo not drawn) | inactive [at 4.96 µM] |
| COc1c2c(c(C)c3c1C(=O)OC3)O[C@@]1(C)C[C@@H](O)[C@]34O[C@](OC)(CC[C@]3(C)[C@H]1C2)OC4(C)C | inactive [at 17.4 µM] |
| c1nc(NC2CCCCCC2)c2cc(CNC[C@H]3CCCO3)sc2n1 | inactive |

| Compound | outcome |
| --- | --- |
| CSCC1OC(n2cnc3c(N)ncnc32)C(O)C1O (stereo not drawn) | inactive |
| C=CC1(C)C=C2C(=O)CC3C(C)(C)CCCC3(C(=O)O)C2(O)CC1 (stereo not drawn) | inactive |
| OC[C@H]1O[C@@H](O[C@H]2[C@H](OCCc3ccccc3)O[C@H](CO)[C@@H](O)[C@@H]2O)[C@H](O)[C@@H](O)[C@@H]1O | inactive [at 17.4 µM] |
| O=S(=O)(O)c1ccc(Nc2ncnc3c2ncn3[C@@H]2O[C@H](CO)[C@@H](O)[C@H]2O)cc1 | inactive |
| C=C(C(=O)O)[C@@H]1CC[C@H](C)[C@@H]2CC(=O)C(C)=C2C1 | inactive |
| C=C1CC[C@@]2(OC1)O[C@H]1CC3C4CC=C5C[C@@H](O[C@@H]6O[C@@H](C)[C@H](O)[C@@H](O)[C@H]6O)C[C@@H](O[C@@H]6O[C@H](C)[C@H](O)[C@H](O)[C@H]6O[C@@H]6O[C@@H](C)[C@H](O)[C@@H](O)[C@H]6O)[C@]5(C)C4CC[C@]3(C)[C@H]1[C@@H]2C (stereo partly drawn) | inactive [at 9.27 µM] |
| Cc1ccc([C@@H]2CC=C(C(=O)O)[C@H](c3ccc(C(C)(C)C)cc3)N2S(=O)(=O)c2ccc(C)cc2)cc1 | inactive |
| CC1(C)C[C@H](O)C[C@@]2(C)[C@H]1[C@H](O)C=C1COC(=O)[C@@]12O | inactive |
| COc1cc(C(C)=O)c(OC)c2c1OC(C)(C)C=C2 | inactive |
| COc1cc2c(c(O)c1OC/C=C(\C)CC/C=C(/C)CCC=C(C)C)CN(C(CCC(=O)O)C(=O)O)C2=O (stereo not drawn) | inactive [at 17.4 µM] |
| COc1cc(O)c2c(c1Cl)CC(C)OC2=O (stereo not drawn) | inactive |
| COC(=O)C1=COC(O[C@@H]2O[C@H](COC(=O)/C=C/c3ccc(O)cc3)[C@@H](O)[C@H](O)[C@H]2O)C2C(CO)=CCC12 (stereo partly drawn) | inactive [at 17.4 µM] |
| C=C(C)[C@@H]1CC[C@]2(C)CC[C@]3(C)C(CCC4[C@@]5(C)CC[C@H](O)C(C)(C)C5CC[C@]43C)C12 (stereo partly drawn) | inactive [at 17.4 µM] |
| C=C1CC2C3(C)C(O)CC(=O)C(C)(C)C3C(O)C(OC(C)=O)C2(C)C2C(=O)OC(C)(C(=O)OC)C(=O)C12C (stereo not drawn) | inactive [at 17.4 µM] |
| CC1(C)CCC2(C(=O)OC3OC(COC4OC(CO)C(O)C(O)C4O)C(O)C(O)C3O)CCC3(C)C(=CCC4C5(C)CCC(O)C(C)(C(=O)O)C5CCC43C)C2C1O (stereo not drawn) | inactive [at 9.27 µM] |
| COc1cc(C(O)C(CO)Oc2ccc(CCCO[C@@H]3O[C@@H](C)[C@H](O)[C@@H](O)[C@H]3O)cc2OC)ccc1O (stereo partly drawn) | inactive [at 17.4 µM] |
